Test results reported in PubChem BioAssay AID2234 (The Scripps Research Institute Molecular Screening Center, 2010).
Screen size: about 320,000 compounds; about 480 (0.15%) were called active. The sample holds actives, similar compounds and a random draw of the others, so the mix is not that of the screen. A number with no mark means an inactive call. Cut-off read from the data, not from the text of the source: active = inhibition above about 33%; inactive = the rest.

The compounds below were run against Lytic switch protein BZLF1 (Epstein-Barr virus (strain B95-8)) (UniProt P03206) (assay: Zta-DNA interaction blockers, Epstein-Barr virus – biochemical, fluorescence polarization, single concentration, counter-screen for EBNA-1 inhibitor project, primary screen (AID 2234)). Conditions: ZTA-DNA binding, at 11 µM, active compounds read high.
Sequence of Lytic switch protein BZLF1 (Epstein-Barr virus (strain B95-8)) (P03206 whole entry, looked up): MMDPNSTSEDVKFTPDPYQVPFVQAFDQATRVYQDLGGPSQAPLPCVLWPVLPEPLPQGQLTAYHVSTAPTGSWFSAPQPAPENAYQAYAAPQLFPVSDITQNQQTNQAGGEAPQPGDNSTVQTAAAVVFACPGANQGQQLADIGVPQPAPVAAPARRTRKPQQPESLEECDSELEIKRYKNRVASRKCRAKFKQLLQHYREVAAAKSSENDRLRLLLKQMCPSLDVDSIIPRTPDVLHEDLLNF
Work on `Cc1cccc(-n2cnc(C(=O)Nc3cccnc3)c2)n1` yielded an inhibition of -4.78%. `Cn1nc(C(F)(F)F)cc1-c1ccc(/C=C(\C#N)C(=O)c2cccc(C(F)(F)F)c2)s1` gave an inhibition of 9.6%. Compound `Cc1ccc2c(c1)N(CC(=O)N1CCOCC1)C(=O)CO2` has an inhibition of -24.9%. With `COc1cccc(NC(=O)CN2CCN(CC(=O)Nc3ccccc3Cl)CC2)c1` the inhibition was 4.73%. Work on `CCC1Oc2ccccc2N(CC(=O)NCCCN2CCN(CC)CC2)C1=O` (configuration not stated) yielded an inhibition of -3.45%. In the case of `CSc1nnc(SCc2nc3sc(C(=O)O)c(C)c3c(=O)[nH]2)s1`, the inhibition is reported as 41.9% (active). Compound `CN(C(=O)C1CCN(c2ncnc3c2nc2n3CCCCC2)CC1)C1CCCCC1` has an inhibition of -0.51%. With `O=C(NC(=S)Nc1cccc(-c2ccc(CO)o2)c1)c1cccs1` the inhibition was -14.3%. For `Cc1ccc(C(=O)c2coc3ccc(O)c(CN(C)C)c23)cc1`, the inhibition was -9.15%. Work on `COc1ccc(N(CC(=O)Nc2ccc(F)c(F)c2)S(=O)(=O)c2c(C)[nH]c(=O)[nH]c2=O)cc1` yielded an inhibition of 3.47%. With `Cc1ccc(-c2csc(NC(=O)C3=COCCO3)n2)cc1C` the inhibition was -12.1%. For `Cc1cc(C(=O)OC(C)C(=O)NC2CCCCC2C)c(C)o1` (configuration not stated), the inhibition was -3.44%. Compound `CN1C(=O)/C(=C/c2ccc(C(=O)NC3CCCC3)cc2)Oc2ccccc21` has an inhibition of -2.56%. For `CCC1=C(OC(=O)N(CC)CC)N2C(=O)OC(=NCC3CC3)[C@]2(C)[C@H]2C1=CC[C@H]1C(=O)N(CC(=O)OC)C(=O)[C@H]12`, the inhibition was 14%. In the case of `COc1ccc(C2=NN(C(=O)c3ccccc3C(=O)O)C(c3ccccc3O)C2)cc1` (configuration not stated), the inhibition is reported as -14.4%. Work on `O=C(CNS(=O)(=O)c1ccc2ccccc2c1)Nc1ccc(F)c(F)c1F` yielded an inhibition of 15.3%. In the case of `CSc1ccccc1NC(=O)c1ccc2c(c1)CCN2S(C)(=O)=O`, the inhibition is reported as 14.6%. With `Cc1csc(CN(C)C(=O)CC2C(=O)NCCN2CC(C)(C)C)n1` (configuration not stated) the inhibition was 5.13%. `Cc1ccc(C)c(OCC(=O)NNC(=O)C2CCC2)c1` showed an inhibition of 1.86%. In the case of `Cc1cc(/C=C2\SC(=O)N(C)C2=O)c(C)n1-c1cccc(C(=O)O)c1`, the inhibition is reported as -5.96%. `CCCC(C)C(=O)Nc1ccc(NC(C)=O)cc1` (configuration not stated) gave an inhibition of -5.74%. Work on `Cc1nc(N)c(Br)c(C)c1Br` yielded an inhibition of 10.1%. With `C=C(Cl)COC(=O)C1C2C=CC(C2)C1C(=O)O` (configuration not stated) the inhibition was -6.87%. With `COc1ccc(OC)c(S(=O)(=O)N2CCCC(C(=O)NCCc3ccccc3)C2)c1` (configuration not stated) the inhibition was -17.4%. `CCN1CCN(CCNC(=O)c2ccc(/C=C3/Sc4ccccc4N(Cc4cccc(C)c4)C3=O)cc2)CC1` was tested, and the inhibition was 56.8% (active). Work on `O=C(CSc1nc(C2CC2)nc2ccccc12)Nc1cccc(O)c1` yielded an inhibition of -4.91%. In the case of `CCC(=O)Nc1ccc(Nc2nc(Cl)nc(Nc3ccc(NC(=O)CC)cc3)n2)cc1`, the inhibition is reported as 33.6% (active). `CCc1cc(=O)oc2c(C)c(OCC(=O)N3CC[C@@]4(O)CCCC[C@H]4C3)ccc12` was tested, and the inhibition was -6.49%. `O=C(COC(=O)c1cc(=O)[nH]c2ccccc12)NCc1cccc(Cl)c1` showed an inhibition of -4.76%. `O=C(NC1CC1)C1=C[C@H](c2coc3ccccc3c2=O)C[C@H](OCCCCO)O1` was tested, and the inhibition was -2.42%. For `Cn1cnc2c1c(=O)n(Cc1ccccc1C#N)c(=O)n2C`, the inhibition was 95.5% (active). With `CN(C)/C=C(\C#N)C(=O)c1cccnc1Oc1cccc(F)c1` the inhibition was 1.11%. With `C#CCOCCOCCOCCNc1nc(N2CCN(C(=O)CCCCCCCCCCNC(=O)[C@H](CCCCN)n3cc(C)nn3)CC2)nc(N2CCN(C(=O)CCCCCCCCCCNC(=O)[C@H](CO)n3cc(CCCSC)nn3)CC2)n1` the inhibition was 12.7%. Compound `Cc1ccc(-c2nc3ccccc3[nH]2)cc1N` has an inhibition of -1%. For `CCc1nc2ccccc2n(CCOCCOCCn2c(=O)c(CC)nc3ccccc32)c1=O`, the inhibition was -7.86%. With `Cc1sc2nc(CSCC(=O)NC3CCCCC3)[nH]c(=O)c2c1C` the inhibition was -20.2%. Work on `CC12c3ccccc3C(c3ccccc31)C1C(=O)N(Cc3cccnc3)C(=O)C12` (configuration not stated) yielded an inhibition of 5.39%. Work on `COC(=O)c1ccccc1NC(=O)C1CCN(C(=O)N2CCOc3ccccc32)CC1` yielded an inhibition of -14.3%. `C=CCN(C(=O)Nc1ccc2oc(C)nc2c1)c1ccccc1` gave an inhibition of 14.4%. `CCC1CCC/C1=N\NC(=O)c1ccc(Cl)cc1` (configuration not stated) was tested, and the inhibition was 4.98%. With `COc1ccc(C)cc1NC(=O)CN1c2cccc3cccc(c23)S1(=O)=O` the inhibition was -1.52%. `CCN(CC)c1ccc2oc(=O)c(C)nc2c1` was tested, and the inhibition was 112% (active). `CCC(C)(C)n1nnnc1C(c1cccs1)N1CCN(c2nc3ccccc3s2)CC1` (configuration not stated) showed an inhibition of 4.48%. `O=C(N/N=C/c1cccc2cccnc12)[C@H]1C[C@@H]1c1ccccc1` was tested, and the inhibition was -1.05%. Compound `COc1ccc(C(C(=O)NCC2CCCO2)N(C(=O)Cn2nnc3ccccc32)c2ccc(NC(C)=O)cc2)cc1OC` (configuration not stated) has an inhibition of -7.72%. Compound `Cc1cc(C(=O)Nc2ccc(C)c(S(=O)(=O)N3CCOCC3)c2)c2ccccc2n1` has an inhibition of -3.91%. Work on `O=C(NCc1ccccc1CN1CCCC1)c1cccc(S(=O)(=O)Nc2ccc(F)cc2)c1` yielded an inhibition of 3.93%. For `Cc1ccc(C2=NN(C(=O)CSc3nc(N)cc(N)n3)C(c3ccco3)C2)cc1` (configuration not stated), the inhibition was 0.17%. With `COc1ccccc1CNS(=O)(=O)c1c(C)[nH]c(C)c1C(=O)N1CCCCC1` the inhibition was -3.2%. In the case of `Cn1c(N)c(C(=O)COC(=O)/C=C/c2ccc(OC(F)F)cc2)c(=O)n(C)c1=O`, the inhibition is reported as 4.46%. With `COC(=O)c1ccc(CN2CCN(CCCc3ccccc3)C(CCO)C2)cc1` (configuration not stated) the inhibition was -17.9%. Compound `O=C(NCC(=O)N1CCC2(CC1)NCCc1[nH]cnc12)c1ccc(Br)cc1` has an inhibition of -4.85%. With `CC(=O)c1sc(NC(=O)CCN2C(=O)C3CC=CCC3C2=O)nc1-c1ccccc1` (configuration not stated) the inhibition was 0.93%. `Cc1ccc(C(=O)O)cc1-c1ccc(/C=C2\SC(=O)N(CC(=O)Nc3ccc4c(c3)OCO4)C2=O)o1` showed an inhibition of 9.2%. `Cc1cc(/C=C2\SC(=Nc3ccc(N4CCOCC4)cc3)N(C)C2=O)c(C)n1-c1cccnc1` was tested, and the inhibition was -10.5%. Work on `O=C(Cn1cc(C(=O)C2CC2)c2ccccc21)Nc1ccccc1Cl` yielded an inhibition of 14.6%. Work on `CCC(C)C(=O)Nc1ccccc1N1CCN(c2ccc(F)cc2)CC1` (configuration not stated) yielded an inhibition of -25.1%. With `CC(C(=O)N(C)CC(=O)Nc1ccccc1C(F)(F)F)N1C(=O)c2ccccc2C1=O` (configuration not stated) the inhibition was -0.42%. Compound `COc1ccc(OC)c(NC(=O)CSc2nc(N)c(-c3ccccc3)c(=O)[nH]2)c1` has an inhibition of -8.96%. `CC(C)CNC(=O)C(=O)Nc1ccc(N(C)C)cc1` was tested, and the inhibition was -14.2%. Work on `O=S(=O)(c1cccc(-c2nnc(SC(F)F)n2-c2ccccc2)c1)N1CCCCC1` yielded an inhibition of -1.62%. Compound `O=C(COc1cccc(F)c1)Oc1ccc(C(=O)c2ccccc2)cc1` has an inhibition of 12.6%. `COC(=O)c1cc(N2CCNCC2)nc2ccccc12` gave an inhibition of 5.41%. `Cc1nc(-c2ccc(Cl)cc2)sc1C1(C)CC(c2ccccc2F)=NO1` (configuration not stated) showed an inhibition of 0.91%. For `O=C(c1cccc(-n2cccc2)c1)N1CCN(S(=O)(=O)c2ccc(F)cc2)CC1`, the inhibition was -25.8%. `CCCCC(C(=O)NC(C)(C)C)N(Cc1ccccc1)C(=O)c1snc(C(N)=O)c1N` (configuration not stated) gave an inhibition of -11.4%. Work on `Cn1cnc2c1c(=O)n(Cc1c(Cl)cccc1Cl)c(=O)n2C` yielded an inhibition of -29.3%. Work on `O=C(O)Cc1csc(NC(=O)CSc2nnnn2-c2ccc(O)cc2)n1` yielded an inhibition of 2.08%. Work on `CC(C)C(=O)Nc1nnc(SCC(=O)N2C(C)CCCC2C)s1` (configuration not stated) yielded an inhibition of -5.72%. In the case of `C=CCn1c(COc2ccc(F)cc2)nnc1SCC(=O)Nc1cccc(S(N)(=O)=O)c1`, the inhibition is reported as 3.26%. For `CS(=O)(=O)Nc1cccc(C2=NN(C(=O)c3cccc(F)c3)C(c3cccs3)C2)c1` (configuration not stated), the inhibition was -3.98%. `O=C(NCCCN1CCOCC1)c1ccc2c(c1)N(Cc1cccc(F)c1)C(=O)c1ccccc1S2` was tested, and the inhibition was -13.9%. In the case of `CN1C(=O)/C(=C/c2ccco2)SC1=Nc1cccc(C(=O)O)c1`, the inhibition is reported as 34% (active). Work on `COC(=O)c1c(-c2ccsc2)oc2ccc(-c3cc(OC)c(OC)c(OC)c3)cc12` yielded an inhibition of -1.27%. `CC(=O)Nc1ccc(S(=O)(=O)Oc2ccc(Br)cc2C(=S)N2CCOCC2)cc1` gave an inhibition of -23.8%. `CC(=O)c1c(C)[nH]c(C(=O)OCC(=O)Nc2c(C)cccc2C)c1C` showed an inhibition of 3.88%. For `CC12CCC(=O)N1C(C(=O)NCCN1C(=O)S/C(=C\c3ccccc3F)C1=O)CS2` (configuration not stated), the inhibition was -4.27%. Work on `O=C(NC1CCCCC1)N1CCc2[nH]c3ccccc3c2C1` yielded an inhibition of -20.7%. `COc1ccc(C(=O)NCCn2nc(C)cc2C)cc1OC1CCN(C(C)=O)CC1` was tested, and the inhibition was -1.11%. Compound `COc1cc(-c2nnc(Cn3cc(C(F)(F)F)ccc3=O)o2)cc(OC)c1OC` has an inhibition of 5.1%. With `N[C@@H](Cc1ccccc1)C(=O)N1CCOCC1` the inhibition was 0.06%. With `COc1ccccc1C(=O)Nc1ccc(OCC(=O)N2CCCCC2)cc1` the inhibition was -10.8%.
